Test results as given in PubChem BioAssay (NCI).
The panel holds about 83,000 compounds, 20% with a hit somewhere; the sample as a whole holds those more often.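 The endpoint reported here, percent growth, reads 100 for growth as untreated, 0 for no net growth and -100 for all cells dead.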 Values without a mark were called inactive. Active and inactive are the calls of the source. Rule for the calls: active = growth percent below 10; inactive = the rest.

tested on: A549/ATCC NSCLC; assay: NCI-60 one-dose screen, 48 h (100 = growth as untreated, 0 = no growth, -100 = all killed); details: 10 µM unless noted

Q: Which growth does the source give for `COC(=O)[C@@H]1CCCN1C(=O)[C@H]1CCCN1C(=O)[C@@H](Cc1c[nH]c2ccccc12)NC(=S)Nc1cc(C(F)(F)F)cc(C(F)(F)F)c1` here?
A: The growth was 28.4%.

Q: With `Cc1ccc(F)cc1NC(=O)c1cc(Cl)ccc1Nc1ccccc1` as the compound, how does the growth read?
A: The growth was 42.3%.

Q: With `CC1=C(C(=O)OCC2CCN(C(=O)OC(C)(C)C)CC2)[C@@H](c2cccc(C#N)c2)C2=C(CC(C)(C)CC2=O)N1` as the compound, how does the growth read?
A: Its growth is 35.5%.

Q: Which growth does the source give for `CCCCCCc1cc2cc(-c3csc(/C=C/c4ccccc4)n3)c(=O)oc2cc1O` here?
A: The growth was 28.7%.

Q: With `COc1ccc(Br)c(/C=C2\SC(=Nc3ccc(O)cc3)NC2=O)c1` as the compound, how does the growth read?
A: The growth was 87.2%.

Q: For `COc1ccc(Cn2c(Br)c3c(c2Br)-c2nc(N)sc2CC3)cc1`, which growth is on record?
A: The growth was 39.1%.

Q: Which growth does the source give for `COC(=O)c1cc2c(n1Cc1ccccc1)-c1oncc1CCC2` here?
A: Its growth is 49.3%.

Q: For `CCOC(=O)c1sc(-c2ccc(OS(=O)(=O)c3ccccc3[N+](=O)[O-])c(C=O)c2)nc1C`, which growth is on record?
A: The growth was 82.3%.

Q: Which growth does the source give for `Clc1ncccc1Nc1ccc2nnc(-c3ccncc3)n2n1` here?
A: The growth was 102%.

Q: With `O=C1NC(=O)C(=Cc2cn(Cc3cn(Cc4ccc(Cl)cc4Cl)nn3)c3ccccc23)C(=O)N1` as the compound, how does the growth read?
A: The growth was 101%.

Q: `CCCCCCn1c(=N)n(CC(O)COc2cccc(C)c2)c2ccccc21` (centres undefined) was tested. Which growth did it give?
A: Its growth is -32.3% (active).

Q: Which growth does the source give for `O=C(Nc1ncc(Cc2cccc(C(F)(F)F)c2)s1)C1COc2ccccc2O1` (centres undefined) here?
A: The growth was 74.7%.

Q: `CN1C(=O)N(C)C2C1NN=c1s/c(=C\c3ccc([N+](=O)[O-])cc3)c(=O)n12` (centres undefined) was tested. Which growth did it give?
A: Its growth is 59.9%.

Q: How did the growth turn out when `O=C(c1nc2ccccc2[nH]1)C1C(c2ccc(F)cc2)C2CC3CCCCC3N2[C@@]12C(=O)Nc1ccc(Cl)cc12` (some centres undefined) was run?
A: Its growth is 29.3%.

Q: How did the growth turn out when `COc1ccc(/C=C/C(=O)c2ccc3cc(OC)c(OC)cc3c2)cc1OC` was run?
A: Its growth is 19.5%.

Q: How did the growth turn out when `O=c1oc2ccc(F)cc2c(=O)n1-c1ccc(Br)cc1F` was run?
A: The growth was 4.2% (active).

Q: How did the growth turn out when `COc1cc(/C=C2\CN(S(=O)(=O)c3ccccc3)C/C(=C\c3cc(CN4CCCC4)c(O)c(OC)c3)C2=O)cc(CN2CCCC2)c1O` was run?
A: Its growth is 19.9%.

Q: `CC(C)C[C@H](C(=O)N[C@@H](C)C(N)=O)N1CC=CCN(O)S1(=O)=O` was tested. Which growth did it give?
A: The growth was 102% [5 µM].

Q: Which growth does the source give for `CN(C)CCCNCc1ccc(-c2ccc(F)c(Cl)c2)o1` here?
A: Its growth is -50.5% (active).

Q: Which growth does the source give for `O=c1oc2ccc(-c3ccc(F)cc3F)cc2c(=O)n1-c1cccc(C(F)(F)F)c1` here?
A: The growth was 7.26% (active).

Q: Which growth does the source give for `O=C(N=Nc1c(O)[nH]c2ccccc12)c1oc2ccccc2c1CN1CCN(c2ccccc2)CC1` here?
A: Its growth is -13.5% (active).

Q: For `O=C(Nc1ccc(Br)cc1F)c1cc(F)ccc1O`, which growth is on record?
A: Its growth is 9.75% (active).

Q: Which growth does the source give for `COc1cc(NC(=O)CCSc2nc3ccccc3c(=O)n2Cc2ccccc2)cc(OC)c1OC` here?
A: The growth was 72.7%.

Q: `O=C(Nc1ccc(I)cc1F)c1cc(F)ccc1O` was tested. Which growth did it give?
A: The growth was 6.45% (active).

Q: How did the growth turn out when `COc1nccc2cc3c(=O)n4c(cc5ccccc54)c(=O)n3c12` was run?
A: Its growth is 104%.

Q: With `O=C(COc1cc(O)c2c(=O)cc(-c3ccccc3)oc2c1)Nc1ccccc1` as the compound, how does the growth read?
A: Its growth is 84.6%.

Q: With `O=c1oc2ccc(-c3ccc(F)cc3F)cc2c(=O)n1-c1ccc(Cl)c(C(F)(F)F)c1` as the compound, how does the growth read?
A: Its growth is 7.35% (active).

Q: For `CCN1CCN(c2cc(C)c3cc(NC(=O)c4ccc(OC)c(OC)c4)ccc3n2)CC1`, which growth is on record?
A: The growth was 33.3%.

Q: `COc1ccc(Cn2c(Br)c3c(c2-c2cc(OC)c(OC)c(OC)c2)CCc2sc(NC(C)=O)nc2-3)cc1` was tested. Which growth did it give?
A: Its growth is 52.8%.

Q: For `COc1ccccc1C(=O)O/N=C(\N)Cc1cccc2ccccc12`, which growth is on record?
A: The growth was 70.1%.

Q: `O=C(Nc1ccc(Cl)cc1F)c1cc(I)ccc1O` was tested. Which growth did it give?
A: The growth was 17.6%.

Q: How did the growth turn out when `O=C(O)CCC(=O)c1ccc(C2CCCCCC2)cc1` was run?
A: Its growth is 99.6%.

Q: For `CCCCOCc1cc(CN2CCN(C)CC2)c(O)c2ncccc12`, which growth is on record?
A: The growth was 35.9%.

Q: Which growth does the source give for `COC(=O)/C(CCC=C(C)C)=C1\[C@@H](OC(C)=O)C[C@@]2(C)[C@H]1C[C@@H](O)[C@H]1[C@@]3(C)CC[C@H](NCc4ccccc4)[C@@H](C)[C@@H]3CC[C@@]12C` here?
A: The growth was 59%.

Q: With `O=C(NC1C(O)OC(CO)C(O)C1O)NS(=O)(=O)c1ccc(Cl)cc1` (centres undefined) as the compound, how does the growth read?
A: Its growth is 109%.

Q: With `O=C(Nc1ccc(Br)cc1F)c1cc(Cl)ccc1O` as the compound, how does the growth read?
A: The growth was 8.65% (active).

Q: Which growth does the source give for `CCOC(=O)c1c(C=O)nc2ccccc2c1/C=C/c1ccc(Cl)cc1` here?
A: The growth was 96.4%.

Q: `COc1cccc2cc(N(C)c3nc(C)nc4ccsc34)ccc12` was tested. Which growth did it give?
A: Its growth is 7.7% (active).

Q: How did the growth turn out when `COc1cc(/C=C/C(=O)c2c(C)nc3ccccc3c2/C=C/c2ccccc2)cc(OC)c1OC` was run?
A: Its growth is 8.71% (active).
